Bioassay records as filed in PubChem.
Menin MLL FP TR: menin-MLL binding inhibition, Texas Red mutant peptide; O00255; Menin + Texas Red MLL mutant peptide, fluorescence polarization; Potency, µM (doses to about 61.6 µM), hits mostly inhibitors; 0.23% of 270,000 active; AID 1768; active means well fitted inhibition curve with a large enough effect in the polarisation, with a control signal flat, not every such curve was filed as active; inconclusive means small, poorly fitted or top-dose-only effect, or effect the other way, or a change in a side signal; inactive means no such curve, though single readings can be large or run the other way; the % refers to the polarisation
Target sequence (O00255 whole entry, looked up): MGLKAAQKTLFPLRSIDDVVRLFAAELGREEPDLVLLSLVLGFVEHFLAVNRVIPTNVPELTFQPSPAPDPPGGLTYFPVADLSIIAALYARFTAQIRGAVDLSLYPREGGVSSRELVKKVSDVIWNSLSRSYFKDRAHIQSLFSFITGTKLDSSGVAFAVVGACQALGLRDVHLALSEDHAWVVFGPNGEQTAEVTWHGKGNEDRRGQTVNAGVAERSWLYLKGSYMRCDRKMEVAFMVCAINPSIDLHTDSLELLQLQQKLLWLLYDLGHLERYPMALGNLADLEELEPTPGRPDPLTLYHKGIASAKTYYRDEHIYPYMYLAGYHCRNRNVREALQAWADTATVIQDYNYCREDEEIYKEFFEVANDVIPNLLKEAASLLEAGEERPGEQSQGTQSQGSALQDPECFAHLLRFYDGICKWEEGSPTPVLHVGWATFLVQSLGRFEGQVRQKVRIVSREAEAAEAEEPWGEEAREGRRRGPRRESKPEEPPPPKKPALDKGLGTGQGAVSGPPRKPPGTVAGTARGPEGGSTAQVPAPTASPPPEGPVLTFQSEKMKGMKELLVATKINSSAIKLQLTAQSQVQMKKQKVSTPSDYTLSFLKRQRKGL
Lamin A splicing: LMNA splicing modulation; HeLa LMNA splicing GFP/RFP minigene ratio, 48 h; Potency, µM (series often up to 46.1 µM), actives largely listed as inhibitors; 0.01% of 200,000 active; AID 1487; active means well fitted inhibition curve with a large enough effect in the signal ratio, with a control signal flat, not every such curve was filed as active; inconclusive means small, poorly fitted or top-dose-only effect, or effect the other way, or a change in a side signal; the % refers to the signal ratio
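S3 HeLa stable clones carrying a lamin A-EGFP splicing minigene plus DsRed2 were seeded at 600 cells/well in Opti-MEM with 2% FBS, pin-dosed and incubated 48 h at 37°C. Acumen cytometry (488 nm) gave the GFP/RFP total-intensity ratio.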
Menin-MLL FL inh: menin-MLL binding inhibition, fluorescein peptide. FP activity change, % at 61.4 µM. 290,000 tested, under 10 active. Fluorescence polarization, fluorescein-MLL peptide displacement from menin; active means well fitted curve in the direction sought with a large enough effect in the polarisation, not every such curve was filed as active; inconclusive means small, poorly fitted or top-dose-only effect, or effect the other way, or a change in a side signal; inactive means no such curve, though single readings can be large or run the other way; the % refers to the polarisation
CXXC DNA block: MLL CXXC-DNA interaction inhibition; Q03164; MLL-CXXC / FITC-HOXA9 DNA fluorescence polarization; Potency, µM (highest dose often 115 µM), usual class: inhibitors; 0.037% of 290,000 active; active means well fitted inhibition curve with a large enough effect in the polarisation, with a control signal flat, not every such curve was filed as active; inconclusive means small, poorly fitted or top-dose-only effect, or effect the other way, or a change in a side signal; inactive means no such curve, though single readings can be large or run the other way; the % refers to the polarisation
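Steps: dispense CXXC domain solution (7 uM) → pin compounds or unlabeled HOX-A9 DNA control → 5 min ambient → add FLSN-HOX-A9 solution (50 nM) → spin → 30 min ambient → fluorescence polarization. Tris pH 7.5/NaCl/DTT/BSA buffer.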
MLL CXXC FP-Fl: disrupts human MLL CXXC domain binding to DNA; shares compounds with CXXC DNA block; MLL CXXC-DNA binding, fluorescein FP; Potency, µM (doses to about 345 µM), usual class: inhibitors; 70% of 200 active; further: nearly all actives have a fitted effect of over 80% in size
MLL CXXC TxRed: MLL CXXC-DNA interaction inhibition, Texas Red FP. AID 624161. Potency, µM (doses to about 345 µM), usual class: inhibitors. 40% of 200 active. shares compounds with CXXC DNA block. MLL CXXC-DNA binding, Texas Red fluorescence polarization; further: nearly all actives have a fitted effect of over 75% in size
MLL CXXC TRF: inhibitors of human MLL CXXC domain-DNA interaction, HTRF format. shares compounds with CXXC DNA block. MLL CXXC-DNA binding, HTRF, biochemical. Potency, µM (series often up to 172 µM), most hits filed as inhibitors. 30% of 210 active. AID 624162; further: nearly all actives have a fitted effect of over 80% in size
Each line names hits and unclear results; the compound was inactive in the other large screens (follow-up assays come after a bar, where shown); ! = not confirmed by another sample. Many of the other results were omitted from the sample, so hits are more common in it than they were. Unless noted, the call rests on the fitted dose curve; in most records, active means well fitted inhibition curve with a large enough effect; inconclusive means small, poorly fitted or top-dose-only effect; inactive means no such curve, though single readings can be large or run the other way.

COc1ccc(NS(=O)(=O)c2cc(NC(=O)C3CCCO3)ccc2N2CCCCC2)cc1 (stereo not given)	none (no result: Lamin A splicing)
Cc1ccc(S(=O)(=O)NC2OC(=O)C(Cl)=C2Cl)cc1 (stereo not given)	CXXC DNA block inconclusive | MLL CXXC FP-Fl 89.5µM | MLL CXXC TxRed 142µM | MLL CXXC TRF 48.5µM
CC(=O)NCCNc1ncnc2ccc(-c3c(C)noc3C)cc12	Lamin A splicing inconclusive (no result: CXXC DNA block)
C(=C\c1ccccn1)/c1ccccn1	Menin MLL FP TR 12.6µM (no result: Lamin A splicing)
Oc1ccc(Cl)cc1C1=NNC(c2cc(Br)cc3c2OCOC3)C1 (stereo not given)	Menin MLL FP TR 10µM (no result: Lamin A splicing)
COc1ccc(CCN2C(=O)CN(C3CCCCCC3)C(=O)C2c2ccc(C)cc2)cc1OC (stereo not given)	none (no result: Menin MLL FP TR, Menin-MLL FL inh, CXXC DNA block)
CC(C)(C)N1C(=O)[C@H]2[C@H]3[C@H](O)[C@H](O)C/C(=N/OC[C@@H](O)COCc4ccco4)[C@H]3CC[C@@H]2C1=O	none (no result: Lamin A splicing, CXXC DNA block)
COc1ccc2cc(C#N)c(SCC(=O)NNC(=O)Cc3ccccc3)nc2c1	Menin MLL FP TR 11µM, Lamin A splicing inconclusive
O=C(Nc1ccc(Cl)c(Cl)c1)Nc1nnc(CC2=CCCCC2)s1	Menin MLL FP TR 25.1µM, Lamin A splicing inconclusive
Cc1nn(C)c(C)c1CN(C)C(=O)C1c2ccccc2Oc2ccccc21	CXXC DNA block 31.6µM | MLL CXXC FP-Fl 126µM | MLL CXXC TxRed inconclusive | MLL CXXC TRF inactive
O=C(NCc1ccc(Cl)cc1)c1cc(-c2cccs2)on1	Menin MLL FP TR 28µM
Cc1cc(C)cc(-n2nnnc2SCC(=O)Nc2nc(-c3ccc(Cl)cc3)cs2)c1	Menin MLL FP TR 28µM, Lamin A splicing inconclusive
CC1=NN(c2ccc(Br)cc2)C(=O)/C1=C/c1ccc(-c2ccccc2C(=O)O)o1	Menin MLL FP TR inconclusive, CXXC DNA block inconclusive (no result: Lamin A splicing) | MLL CXXC FP-Fl 113µM | MLL CXXC TxRed 89.5µM | MLL CXXC TRF inactive
CC(C)(C)OC(=O)N1CCCC1C(=O)NC1COC2CC(n3ccc(=O)[nH]c3=O)OC12 (stereo not given)	none (no result: Lamin A splicing, CXXC DNA block)
CC[C@H](C)[C@H](NC(=O)[C@H](CCC(=O)O)NC(=O)CNC(=O)[C@@H](NC(=O)[C@@H]1CCCN1C(=O)[C@@H](NC(=O)[C@@H]1CCCN1C(=O)[C@@H]1CCCN1C(=O)[C@H](CC(N)=O)NC(=O)[C@H](CC(N)=O)NC(=O)[C@@H](NC(=O)[C@H](CCSC)NC(=O)[C@H](Cc1c[nH]c2ccccc12)NC(=O)CNC(=O)[C@@H](NC(=O)[C@H](CCC(N)=O)NC(=O)[C@@H](N)CCC(=O)O)[C@@H](C)CC)[C@@H](C)O)[C@@H](C)CC)C(C)C)C(=O)O	none (no result: Lamin A splicing, CXXC DNA block)
NS(=O)(=O)c1ccc(NC(=O)c2c(Cl)cccc2Cl)cc1	CXXC DNA block inconclusive (no result: Lamin A splicing) | MLL CXXC FP-Fl inconclusive | MLL CXXC TxRed inconclusive | MLL CXXC TRF inactive
O=c1c(-c2ccccc2)nc2cnc(Nc3ccccc3)nc2n1C[C@H]1CCCO1	Lamin A splicing inconclusive, Menin-MLL FL inh inconclusive (no result: CXXC DNA block)
Nc1nc2c(s1)CCc1c-2cnn1-c1ccccc1	Lamin A splicing inconclusive, CXXC DNA block 31.6µM | MLL CXXC FP-Fl inconclusive | MLL CXXC TxRed inconclusive | MLL CXXC TRF 30.6µM
CCOC(=O)C1=C(C)N=c2s/c(=C\c3ccc(OCC(=O)O)cc3)c(=O)n2C1c1ccccc1 (stereo not given)	Menin MLL FP TR inconclusive (no result: Lamin A splicing)
CCCCCCCCCCCCCCOc1ccc(C(=O)O)o1	Menin-MLL FL inh inconclusive (no result: Lamin A splicing, CXXC DNA block)
Cc1nc2c([nH]1)c(=O)n(C)c(=O)n2Cc1ccco1	Menin MLL FP TR 16µM!, Lamin A splicing inconclusive, Menin-MLL FL inh inconclusive
COc1ccc(NC(=O)C(=O)NCC(c2cccnc2)N2CCc3ccccc3C2)cc1 (stereo not given)	Lamin A splicing 14.1µM (no result: Menin MLL FP TR, Menin-MLL FL inh, CXXC DNA block)
COc1ccccc1NC(=O)CCCCCN1C(=O)c2cccc([N+](=O)[O-])c2C1=O	none (no result: Lamin A splicing)
Cc1nnc2c3ccccc3c(-c3ccc(O)cc3)nn12	none
Cc1ccc(/C=C2/CNC/C(=C\c3ccc(C)cc3)C2=O)cc1	Menin MLL FP TR inconclusive (no result: Lamin A splicing, CXXC DNA block)
CC(=O)OCON[N+]([O-])=NC1CCCCC1	none (no result: Lamin A splicing, CXXC DNA block)
CC(C)CC(CSc1ccc(Br)cc1)N1CCN(CC(C)C)CCC1=O (stereo not given)	none (no result: Lamin A splicing, CXXC DNA block)
CC(=O)c1c(O)cc(O)cc1CC(=O)O	CXXC DNA block inconclusive (no result: Menin MLL FP TR, Lamin A splicing, Menin-MLL FL inh) | MLL CXXC FP-Fl 142µM | MLL CXXC TxRed inactive | MLL CXXC TRF inactive
CN(C)c1ccc(/C=C2\SC(=S)N(Nc3ncc(C(F)(F)F)cc3Cl)C2=O)cc1	Menin MLL FP TR inconclusive, Lamin A splicing inconclusive, Menin-MLL FL inh inconclusive, CXXC DNA block 3.16µM | MLL CXXC FP-Fl 1.13µM | MLL CXXC TxRed 113µM | MLL CXXC TRF inactive
COc1cc(/C=C2/C(=O)c3cccc([N+](=O)[O-])c3C2=O)c(Br)cc1O	Menin MLL FP TR inconclusive, Lamin A splicing inconclusive, CXXC DNA block 28.2µM | MLL CXXC FP-Fl 40µM | MLL CXXC TxRed 79.7µM | MLL CXXC TRF inconclusive
CC1(CN2CCC(n3c(=O)[nH]c4ccccc43)CC2)OCc2ccccc2-n2cccc21 (stereo not given)	none (no result: Lamin A splicing)
CN1CCCc2cc3c(C(F)(F)F)cc(=O)oc3nc21	Menin-MLL FL inh inconclusive, CXXC DNA block 28.2µM | MLL CXXC FP-Fl 44.8µM | MLL CXXC TxRed inactive | MLL CXXC TRF inactive
COc1ccc(CNc2ccc(N3CCOCC3)cc2)cc1	none (no result: Lamin A splicing)
O=c1c(Cl)c2oc3ccccc3nc-2c2ccccc12	Menin MLL FP TR inconclusive, Menin-MLL FL inh inconclusive, CXXC DNA block 31.6µM | MLL CXXC FP-Fl 113µM | MLL CXXC TxRed inconclusive | MLL CXXC TRF inactive
OCCOC[C@H]1O[C@H](OCCO)[C@H](OCCO)[C@@H](OCCO)[C@@H]1OCCO (tested in a mixture with another compound)	none (no result: Lamin A splicing)
O=C1CC(N(CCc2ccccc2)C(=S)Nc2ccccc2)C(=O)N1c1ccccc1 (stereo not given)	Menin MLL FP TR inconclusive, Lamin A splicing inconclusive
CC(OCc1ccccc1)C(NC(=O)OC(C)(C)C)C(=O)NC1COC2CC(n3cc(F)c(=O)[nH]c3=O)OC12 (stereo not given)	none (no result: Lamin A splicing, CXXC DNA block)
O=c1ccc2[n+]([O-])c3ccc(O)cc3oc-2c1	Menin-MLL FL inh inconclusive, CXXC DNA block 35.5µM (no result: Menin MLL FP TR, Lamin A splicing) | MLL CXXC FP-Fl inconclusive | MLL CXXC TxRed 2.25µM | MLL CXXC TRF inconclusive
CCCCCCCCCCCCCC[N+](C)(C)Cc1ccccc1	none (no result: Lamin A splicing)
COc1cccc(N2CCN(S(=O)(=O)c3ccc4[nH]c5c(c4c3)CCCC5)CC2)c1	none (no result: Menin MLL FP TR, Menin-MLL FL inh, CXXC DNA block)
COc1cc2c3cc1Oc1c(OC)c(OC)cc4c1[C@@H](Cc1ccc(OC(=O)c5ccc([N+](=O)[O-])cc5)c(c1)Oc1ccc(cc1)C[C@@H]3N(C)CC2)N(C)CC4	none (no result: Lamin A splicing, CXXC DNA block)
Cc1nnc(SCC(=O)Nc2nc(-c3ccccc3)cs2)n1N	none
